{"source": "ChEMBL document CHEMBL3988442", "about": "“University of Dundee, Small-Polar-MMV Screening Library” (2021)", "note": "The whole screen tested about 53,000 compounds, of which about 900 (1.7%) showed an effect of 50% or more. This excerpt belongs to a sample that is enriched for strong results.", "data": [{"test_system": "Mycobacterium tuberculosis", "assay": "Cornell - Phenotypic assay to identify agents that inhibit growth of Mycobacterium tuberculosis", "type": "functional", "parameters": "scale not given: direction of the effect not stated beside the values", "conditions": "10 mM as filed; unlikely as a test dose", "units": {"Percent Effect": "%"}, "values": [{"smiles": "O=S(=O)(c1ccc(F)cc1F)N1CCCCC1c1nnc2n1CCCC2", "note": "(stereo not drawn)", "Percent Effect": 10.12}, {"smiles": "COc1cccc(C2CC(=O)Nc3nc(N4CCCCC4)sc32)c1OC", "note": "(stereo not drawn)", "Percent Effect": 70.71}, {"smiles": "O=C(CNc1cc(-n2cnnn2)ccc1F)Nc1cc(F)ccc1F", "Percent Effect": 3.475}, {"smiles": "CCC(CO)NCc1ccc(-c2ccc(Br)cc2)o1.Cl", "note": "(stereo not drawn)", "Percent Effect": 52.02}, {"smiles": "CNc1cc(CCNC(=O)C2CCCC2)nc(-c2ccccn2)n1", "Percent Effect": 52.1}, {"smiles": "COCCNC(=O)CN1CCCC1c1c(C)nn(C)c1Cl", "note": "(stereo not drawn)", "Percent Effect": -22.86}, {"smiles": "CS(=O)(=O)c1cccc(OCC(=O)N2CCCC2c2ccccc2Cl)c1", "note": "(stereo not drawn)", "Percent Effect": -2.872}, {"smiles": "Cc1ccc(-c2cc(N)c(=O)n(C(C)C(=O)NC(C)C)n2)o1", "note": "(stereo not drawn)", "Percent Effect": 26.87}, {"smiles": "O=C(O)c1ccc(CN2CCCC(Cc3ccn[nH]3)C2)cc1", "note": "(stereo not drawn)", "Percent Effect": 18.19}, {"smiles": "Cc1cc2ccccc2n1CCC(=O)N1CCN(C)CC1C(N)=O", "note": "(stereo not drawn)", "Percent Effect": 81.47}, {"smiles": "Cc1nn(C)c(C)c1CCn1cncc1-c1ccc2c(c1)CC(C)N2C.Cl", "note": "(stereo not drawn)", "Percent Effect": 64.61}, {"smiles": "COc1cccc(N2CCC(CNC(=O)NCc3ccco3)C2)c1", "note": "(stereo not drawn)", "Percent Effect": -31.24}, {"smiles": "O=C(O)C(F)(F)F.O=C1N(CC2CC2)CCC12CCN(Cc1ccoc1)CC2", "Percent Effect": -1.631}, {"smiles": "Cc1cc(C)nc(Nc2nccnc2C2CCCN(CCO)C2)n1", "note": "(stereo not drawn)", "Percent Effect": 54.85}, {"smiles": "O=C(O)C(F)(F)F.O=C(O)C(F)(F)F.O=C(c1ccc(F)cc1)N1CCN2C[C@H](OCc3cccnc3)C[C@H]2C1", "Percent Effect": 19.5}, {"smiles": "Cc1cc(NC(=O)Cc2ccccc2O)c[nH]c1=O", "Percent Effect": 77.58}, {"smiles": "Cc1ccccc1CN1C[C@@H](C(=O)N2CCCCO2)C[C@H]2OCC[C@H]21.O=C(O)C(F)(F)F", "Percent Effect": 19.61}, {"smiles": "O=C(NCCc1c[nH]c2ccccc12)C1(n2cnnn2)CCCCC1", "Percent Effect": 25.7}, {"smiles": "Cc1[nH]c2nc(CNc3ccccc3Cl)nn2c(=O)c1C", "Percent Effect": 13.95}, {"smiles": "COC1(CNC(=O)c2ccoc2)CCSC1", "note": "(stereo not drawn)", "Percent Effect": -5.057}, {"smiles": "O=S(=O)(c1cccnc1)N1CCC(OCCCc2ccccc2)C1", "note": "(stereo not drawn)", "Percent Effect": 55.63}, {"smiles": "CC(C)(C)n1cc(NC(=O)C2CN(Cc3ccccc3)CCO2)cn1", "note": "(stereo not drawn)", "Percent Effect": 19.34}, {"smiles": "O=C(O)C(F)(F)F.O=C([C@H]1C[C@H]2OCC[C@H]2N(Cc2ccccn2)C1)N1CCCCO1", "Percent Effect": -19.88}, {"smiles": "Cc1nn(C)c2nc(NC3CCNCC3)sc12", "Percent Effect": 23.18}, {"smiles": "O=C(NCCC(O)c1ccoc1)Nc1cccs1", "note": "(stereo not drawn)", "Percent Effect": 106.1}, {"smiles": "Cc1cc(NCc2cccc(C#N)c2)ccc1C(=O)N(C)C", "Percent Effect": 22.32}, {"smiles": "CN1CCN(c2cc(N3CCCC3CO)ncn2)Cc2ccccc21", "note": "(stereo not drawn)", "Percent Effect": -16.34}, {"smiles": "Cn1cnc2c1CCN(CCS(=O)(=O)c1ccc(Cl)cc1)C2", "Percent Effect": -6.56}, {"smiles": "O=C(NCCNC(=O)c1scnc1Cl)c1ccccc1Cl", "Percent Effect": 2.223}, {"smiles": "COC(=O)[C@@H](NC(=O)c1coc(COc2cccc(F)c2)n1)C(C)C", "Percent Effect": 30.38}, {"smiles": "CCOc1cccc2c1OCC(=O)N(c1ccc3c(c1)OCO3)C2", "Percent Effect": -8.978}, {"smiles": "CCOCC(O)CN1CCN(C(=O)c2ccc(N(C)C)nc2)CC1", "note": "(stereo not drawn)", "Percent Effect": 18.97}, {"smiles": "O=C(NC[C@]1(O)CCN(Cc2ccccc2F)C[C@H]1O)c1c[nH]cn1", "Percent Effect": -15.39}, {"smiles": "CNc1nc2c(s1)C(c1ccc(Cl)cc1Cl)CC(=O)N2", "note": "(stereo not drawn)", "Percent Effect": 15.33}, {"smiles": "COc1cccc(CN2CCN(c3noc(C(C)C)n3)CC2)c1F", "Percent Effect": 42.13}, {"smiles": "CC(Cn1cccn1)NC(=O)Nc1ccc(N(C)C)nc1", "note": "(stereo not drawn)", "Percent Effect": -5.183}, {"smiles": "Cc1cc(NCc2cccc(C#N)c2)ccc1C(N)=O", "Percent Effect": 38.13}, {"smiles": "NC(=O)CN1CCC(c2csc(Nc3cnccn3)n2)CC1", "Percent Effect": 53.63}, {"smiles": "CCn1ncc(CN(C)C(=O)c2cc(C(F)(F)F)n(C)n2)c1C", "Percent Effect": 9.297}, {"smiles": "CC(Cn1cncc1-c1cnn(C2CCCCC2)c1)N1CCCCC1.Cl", "note": "(stereo not drawn)", "Percent Effect": -3.197}, {"smiles": "CO[C@@H]1CCN(Cc2nccs2)C[C@@H]1Cc1ccccc1.O=C(O)C(F)(F)F", "Percent Effect": 17.77}, {"smiles": "CC(C)n1nc(CN2CCCC2)c2c1CN(CC1CC1)CC2.O=C(O)C(F)(F)F.O=C(O)C(F)(F)F", "Percent Effect": 3.423}, {"smiles": "Cc1cc(NC(=O)CN2CCCC2c2noc(C3CC3)n2)n(C)n1", "note": "(stereo not drawn)", "Percent Effect": -35.39}, {"smiles": "COc1ccc(-c2nc(CN3CC(n4cccn4)C3)no2)cc1", "Percent Effect": 15.06}, {"smiles": "O=C(c1cncs1)N1CCc2[nH]nc(Nc3ccccc3)c2C1", "Percent Effect": 58.68}, {"smiles": "CC(C)C(=O)N1CCC(NCc2c(C(C)C)nn(C)c2N(C)C)CC1", "Percent Effect": 31.79}, {"smiles": "Cc1cc(Nc2ccc(F)cn2)cc(C2CCN(Cc3ncc[nH]3)C2)n1", "note": "(stereo not drawn)", "Percent Effect": 67.32}, {"smiles": "Cc1cc(C)n(C2CN(Cc3noc(-c4ccccc4)n3)C2)n1", "Percent Effect": 16.77}, {"smiles": "O=C(NCCC1COc2ccccc2O1)c1ccc(-c2cn[nH]c2)nc1", "note": "(stereo not drawn)", "Percent Effect": 4.189}, {"smiles": "COc1ccc(CNC(C)c2cnn(C)c2)cc1OC1CCCC1", "note": "(stereo not drawn)", "Percent Effect": 9.224}, {"smiles": "O=C(O)[C@H]1CN(Cc2ccccc2)C[C@@H]1C(=O)c1ccccc1", "Percent Effect": 51.09}, {"smiles": "CC(NC(=O)N1CCN(c2ncccn2)CC1)c1ccc(C#N)cc1", "note": "(stereo not drawn)", "Percent Effect": -12.2}, {"smiles": "Cc1ccccc1CN1CCC(NCC2CNc3ccnn3C2)CC1", "note": "(stereo not drawn)", "Percent Effect": 54.71}, {"smiles": "Cn1cc(NC(=O)N2CCC(CN3CCCC3)CC2)ccc1=O", "Percent Effect": 1.194}, {"smiles": "O=C1CCC2(CCN(Cc3ccsc3)CC2)N1Cc1ccccc1", "Percent Effect": 26.5}, {"smiles": "O=C(c1ccc(F)cc1F)N(CC(F)(F)F)C1CCOCC1", "Percent Effect": 37.88}, {"smiles": "Cc1nc(CCNC(=O)NCc2cccc(N(C)C)n2)cs1", "Percent Effect": -57.29}, {"smiles": "CS(=O)(=O)N1CCN(c2ccnc(N3CCCCC3)n2)CC1", "Percent Effect": 63}, {"smiles": "COCCNC(=O)CCc1c(C)nn(-c2nc(C)c(C)c(=O)[nH]2)c1C", "Percent Effect": 25.57}, {"smiles": "CC1=C(C(=O)N2CCOC(Cc3cccc(C(F)(F)F)c3)C2)OCCO1", "note": "(stereo not drawn)", "Percent Effect": 22.58}, {"smiles": "O=C(O)C(F)(F)F.c1coc(CN2CCCn3c(nnc3Cn3cccc3)C2)c1", "Percent Effect": 21.05}, {"smiles": "CC(C)c1n[nH]c(C2CN(C(=O)c3ncoc3C(C)C)CCO2)n1", "note": "(stereo not drawn)", "Percent Effect": -2.194}, {"smiles": "CN(CCc1ncnn1-c1ccccc1Cl)C1CCS(=O)(=O)C1", "note": "(stereo not drawn)", "Percent Effect": -16.6}, {"smiles": "CC1CCN(c2ncc(-c3ccccc3F)c(-c3nccn3C)n2)CC1", "Percent Effect": -10.24}, {"smiles": "CNCCCNc1nc(C2CCCC2)nc2c1cnn2C", "Percent Effect": 15.27}, {"smiles": "O=C1CCNc2cc3c(cc2CN1CC1CC1)OCO3", "Percent Effect": -9.17}, {"smiles": "CC(Nc1ccc2c(c1)CCC2)c1nc(C2CC2)no1", "note": "(stereo not drawn)", "Percent Effect": 27.18}, {"smiles": "CCOC(=O)c1n[nH]cc1-c1cncn1CCCn1nc(C)cc1C.Cl", "Percent Effect": 25.38}, {"smiles": "COCCNc1cc(-c2ccccc2S(N)(=O)=O)c2cc[nH]c2n1", "Percent Effect": 21.18}, {"smiles": "COc1ccccc1N1CCC(CNCc2cccc(C#N)c2)C1", "note": "(stereo not drawn)", "Percent Effect": 33.02}, {"smiles": "Cc1cc(C)n(C2=NC(NCCC(C)C)c3c(sc4c3CCCC4)N2)n1", "note": "(stereo not drawn)", "Percent Effect": 1.366}, {"smiles": "Cc1cc(C[C@@H]2COC[C@H]2NCc2ccc(C)c(C)c2)on1.O=C(O)CC(O)(CC(=O)O)C(=O)O", "Percent Effect": -9.136}, {"smiles": "CCCC(C#N)NC(=O)c1cc(Br)c2c(c1)OCCO2", "note": "(stereo not drawn)", "Percent Effect": 14.39}, {"smiles": "Cc1nc(CNC(=O)c2cc(Cn3ccnc3C(C)C)[nH]n2)sc1C", "Percent Effect": -7.755}, {"smiles": "O=c1cc(CN2CCCC2)nc2n1CCCN(CC1CC1)C2", "Percent Effect": -16.69}, {"smiles": "CCCN(CC(F)(F)F)S(=O)(=O)c1cc(C(N)=O)n(C)c1", "Percent Effect": -26.73}, {"smiles": "Cc1cc(C)c(C(=O)N2CCCC(C(=O)CCc3ccccc3)C2)cn1", "note": "(stereo not drawn)", "Percent Effect": 16}, {"smiles": "Cc1nn(C)c2nc(N(Cc3cnn(C)c3)C3CCCCC3)sc12", "Percent Effect": 56.52}, {"smiles": "Cc1c(Cl)cccc1S(=O)(=O)N1CCC2(CC1)OCCS2", "Percent Effect": 53.55}, {"smiles": "Cl.NC(Cc1nc(-c2ccccc2)no1)c1ccccc1", "note": "(stereo not drawn)", "Percent Effect": 19.6}, {"smiles": "COCc1ncc(CN2CCC3(CCNC(=O)CC3)CC2)cn1", "Percent Effect": 18.36}, {"smiles": "CC(C)c1nn(C)c(N(C)C)c1CNCC(O)COc1ccccc1", "note": "(stereo not drawn)", "Percent Effect": 51.29}, {"smiles": "CC(C(=O)NCC(C)(C)c1ccc2c(c1)OCCO2)n1cncn1", "note": "(stereo not drawn)", "Percent Effect": -4.418}, {"smiles": "c1ccc2sc(N3CCC4(CCCN4Cc4ncc[nH]4)CC3)nc2c1", "Percent Effect": 60.65}, {"smiles": "O=C(O)C(F)(F)F.O=C1[C@H]2CN(c3ncccn3)C[C@H]2CN1CCN1CCCC1", "Percent Effect": 1.191}, {"smiles": "Cc1nnc(NCC2(c3ccccc3)CCC2)c(C#N)c1C", "Percent Effect": 47.49}, {"smiles": "Cc1nc(CNCC2CCCN2c2cccnn2)oc1C", "note": "(stereo not drawn)", "Percent Effect": 5.973}, {"smiles": "COc1cccc(OCc2cc(C(=O)N3CC(O)C3)n[nH]2)c1", "Percent Effect": 3.061}, {"smiles": "COCCNC(=O)CSCc1nc(O)c2cc(C(C)C)sc2n1", "Percent Effect": -18.87}, {"smiles": "Cc1nn(C)c2nc(N(CCN(C)C)C3CCCC3)sc12", "Percent Effect": 19.35}, {"smiles": "O=c1[nH]c(CCN2CCN(CC(F)(F)F)CC2)nc2ccccc12", "Percent Effect": 106.7}, {"smiles": "COCc1cccc(CNc2cnn(C(C)(C)C)c(=O)c2Cl)c1", "Percent Effect": 17.4}, {"smiles": "CCc1nc(CN(C)Cc2ncc(-c3cccs3)o2)cs1", "Percent Effect": 22.49}, {"smiles": "O=C(CCc1cccs1)N1CCCC1c1noc(C2CC2)n1", "note": "(stereo not drawn)", "Percent Effect": -0.7961}, {"smiles": "CC(C)Cn1ccnc1CNC(=O)N1CCCC1CN1CCOCC1", "note": "(stereo not drawn)", "Percent Effect": 7.761}, {"smiles": "O=C(NC1CCC1)C1=NOC2(CCN(Cc3ccccc3)C2)C1", "note": "(stereo not drawn)", "Percent Effect": -9.005}, {"smiles": "CCN1Cc2cc(OC)ccc2N(CC(C)(C)O)CCC1=O", "Percent Effect": -17.4}, {"smiles": "CC(C)N1CCO[C@H]2CN(Cc3cc[nH]n3)C[C@H]21.O=C(O)C(F)(F)F.O=C(O)C(F)(F)F", "Percent Effect": -4.182}, {"smiles": "O=C(O)C1CCCN1c1nc(C2CC2)cc(C(F)(F)F)n1", "note": "(stereo not drawn)", "Percent Effect": 4.747}, {"smiles": "O=C(CS(=O)(=O)Cc1cc(Cl)c2c(c1)OCO2)N1CCCCCC1", "Percent Effect": -3.371}, {"smiles": "Cc1cc(O)cc(=O)n1CCCC(=O)Nc1n[nH]c2ccccc12", "Percent Effect": 81.79}, {"smiles": "COc1ccc(CN(Cc2ccco2)Cc2[nH]cnc2C)c(OC)c1.O=C(O)CC(O)(CC(=O)O)C(=O)O", "Percent Effect": 39.21}, {"smiles": "CC(C)CCN1N=C(C(=O)N2CCCCCC2)S(=O)(=O)c2ccccc21", "Percent Effect": 8.314}]}]}
